Laboratory results: PubChem BioAssay (NCI)
The panel holds about 83,000 compounds, 20% with a hit somewhere; the sample as a whole holds those more often.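 Assay: single dose, 48 h. Readout: percent growth (0 = no net growth; negative = cell death). Active: <10.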 Unmarked numbers belong to inactive results. Activity calls are given as the source filed them.

Columns and labels:
Assay in all cases: NCI-60 one-dose screen, 48 h (100 = growth as untreated, 0 = no growth, -100 = all killed)
Conditions in all cases: 10 µM unless noted
SK-MEL-2 melanoma = test system: SK-MEL-2 melanoma
EKVX NSCLC = test system: EKVX NSCLC
SN12C renal = test system: SN12C renal
UO-31 renal = test system: UO-31 renal
TK-10 renal = test system: TK-10 renal
ACHN renal = test system: ACHN renal
CAKI-1 renal = test system: CAKI-1 renal
A498 renal = test system: A498 renal
CCRF-CEM leukemia = test system: CCRF-CEM leukemia
MOLT-4 leukemia = test system: MOLT-4 leukemia

Row | SMILES | growth (SK-MEL-2 melanoma) | growth (EKVX NSCLC) | growth (SN12C renal) | growth (UO-31 renal) | growth (TK-10 renal) | growth (ACHN renal) | growth (CAKI-1 renal) | growth (A498 renal) | growth (CCRF-CEM leukemia) | growth (MOLT-4 leukemia)
1 | COc1ccc(Nc2nc(N)nc3c(=O)[nH]ccc23)cc1 | 111% | 105% | 113% | 64.6% | 173% | 115% | 93.3% | 120% | 83.9% | 97.8%
2 | COc1ccc(-c2nc3c(c(-c4ccc(Cl)cc4)nn3-c3ccccc3)c(-c3ccc(O)cc3)c2C#N)cc1 | 62.4% | 49.6% | -26.7% (active) | 36.8% | 93.7% | 50.7% | 40.1% | 61.4% | 12.6% | 14.4%
3 | CC(C)c1nc2ccccc2n1CC(=O)N/N=C/c1cccc(O)c1 | 107% | 105% | 94.1% | 80.2% | 93.5% | 95.7% | 101% | 88% | 94.9% | 91.9%
4 | CCN1C(=O)N(CC)C2C1N=C(SC)N2/N=C/C=C/c1ccccc1OC (stereo not given) | 26.5% | 23.4% | 26.5% | 41.8% | 46.8% | 23.2% | 25% | 15.1% | 12.5% | 14.7%
5 | ClC1(Cl)C2CCCCCCC21 (stereo not given) | 93% | 107% | 108% | 93.4% | 92.1% | 110% | 98.3% | 79.3% | 109% | 109%
6 | CCCCCCCCCCCCCCCC1=NC(C)(C)CN1C(C)C | -67.9% (active) | 5.51% (active) | -36.3% (active) | -57.5% (active) | -74.2% (active) | -58.3% (active) | -45.4% (active) | 63.4% | -56.3% (active) | -59.8% (active)
7 | O=C1N(Cc2ccccc2Cl)c2ccccc2C12NN=C(c1ccccc1)S2 (stereo not given) | 91.3% | 58.1% | 64.1% | 54.2% | 105% | 59.4% | 47.4% | 52.8% | 57.3% | 53.6%
8 | C[C@H](NC(=O)c1snnc1C1CC1)c1c(F)cccc1Cl | 108% | 115% | 104% | 94% | 129% | 92.1% | 115% | 96.4% | 110% | 101%
9 | O=c1c2cc(Cl)ccc2oc2ccc(OCCCCCN3CCCCCC3)cc12 | 96.5% | 89.6% | 80.9% | 78.6% | 89.2% | 110% | 94.6% | 68.9% | 60.5% | 48.5%
10 | O=C(CCl)Nc1cc(O)c2c(c1)C(=O)c1cccc(O)c1C2=O | -49.4% (active) | 5% (active) | -43.1% (active) | -87% (active) | -87.3% (active) | -91.2% (active) | -94% (active) | -0.734% (active) | -45% (active) | -56.3% (active)
11 | C=C1C(=O)O[C@H]2[C@H]1CC/C(COC(=O)NCc1[nH]nc3ccccc13)=C\CC[C@@]1(C)O[C@@H]21 | 30.9% | 50.1% | 35.4% | 71.5% | -4.85% (active) | 14.4% | 16.6% | 94.3% | -6.22% (active) | -12.7% (active)
12 | CCN1C(=O)C(C)C=C(C)C=C1C (stereo not given) | 102% | 114% | 112% | 86.8% | 105% | 102% | 107% | 112% | 102% | 92.4%
13 | CC(=O)Cc1ccccn1 | 102% | 97.7% | 111% | 88.5% | 109% | 99.5% | 88% | 107% | 99.5% | 102%
14 | CCCCCCCC/C=C\CCCCCCCC(=O)OCCCCCC | 123% | 84.9% | 111% | 91.8% | 112% | 107% | 96% | 70.5% | 98.8% | 104%
15 | O=C(Nc1ccc(Br)cc1)Nc1cccc(Br)c1 | 26% | 41% | 32.5% | 34.9% | 29.2% | 14.9% | 50.3% | 21.4% | 15.6% | 1.92% (active)
16 | C#Cc1cccc(Nc2nc3cc([N+](=O)[O-])ccc3nc2Nc2ccc(O)cc2)c1 | -29.5% (active) | 23.1% | 24.9% | 14.6% | 3.86% (active) | 9.93% (active) | 36.4% | 49.4% | 6.32% (active) | 0.253% (active)
17 | C[Si](C)(C)C(c1ccccc1)c1ccccc1 | 127% | 109% | 102% | 82.3% | 108% | 93.1% | 86.2% | 99.7% | 79.4% | 81.8%
18 | c1csc(-c2cnc3nonc3n2)c1 | 105% | 101% | 86.7% | 66.5% | 128% | 85.7% | 90.3% | 88.1% | 79.7% | 78.9%
19 | CCOc1cc(/C=N\NC(=O)C[N+](C)(C)C)ccc1O | 115% | 98.7% | 109% | 113% | 105% | 103% | 95.9% | 115% | 98.5% | 28.5%
20 | O=C1Nc2ccccc2/C1=C\c1nc(C2CCN(S(=O)(=O)c3ccc(F)cc3)CC2)n2ccccc12 | 17.8% | 63.3% | 46% | 68.2% | 60.1% | 55.6% | 57.8% | 82.9% | 95.1% | 100%
21 | CNC(=O)OC1C(O[C@H]2C[C@H]3[C@@H]4CC=C5C[C@@H](O)CC[C@]5(C)[C@H]4CC[C@]3(C)[C@H]2[C@H](C)C(=O)CCC(C)C)OCC(O)C1OC1OCC(O)C(O)C1OC(=O)c1ccc(OC)cc1 (stereo not given in full) | -33.6% (active) | 30.1% | 59.9% | -18.8% (active) | 14% | 39.2% | 0.834% (active) | -60.3% (active) | -13.7% (active) | -40.2% (active)

Row | SMILES | growth (SK-MEL-2 melanoma) | growth (EKVX NSCLC) | growth (SN12C renal) | growth (UO-31 renal) | growth (TK-10 renal) | growth (ACHN renal) | growth (CAKI-1 renal) | growth (A498 renal) | growth (CCRF-CEM leukemia) | growth (MOLT-4 leukemia)
22 | CC(SC(C)C(=O)N/N=C/c1cccc(Cl)c1)C(=O)N/N=C\c1cccc(Cl)c1 (stereo not given) | 95.8% | 94.9% | 63.9% | 90.2% | 105% | 44% | 91.6% | 102% | 48.6% | 68.3%
23 | c1coc(CNc2c3ccccc3nc3ccccc23)c1 | 101% | 62.1% | 53.5% | 39.5% | 88.4% | 26.2% | 41% | 20.1% | 57.2% | 27.2%
24 | CN(C)c1nc(-c2cccs2)n2nc(-c3ccc(Cl)cc3)cc2n1 | 67% | 49.6% | 44.9% | -63.9% (active) | -23.1% (active) | -21.1% (active) | 18.8% | -11.4% (active) | 73.8% | 82.1%
25 | CN(C)CC(=O)c1ccc2cc(Br)c3ccccc3c2c1 | 61.3% | 89.7% | 72.6% | 36% | 72.7% | 59.7% | 75.4% | 42.2% | 71.3% | 40.3%
26 | c1cn2cc(-c3ccc4ncn(C5CCCCC5)c4c3)nc(-c3ccc4c(c3)ncn4C3CCCCC3)c2n1 | -65.6% (active) | -13.1% (active) | -54.6% (active) | -85.4% (active) | -59.3% (active) | -58.8% (active) | 17.2% | -88.1% (active) | 4.28% (active) | -30.5% (active)
27 | O=C(C(=O)N1CCCC1)c1cn(CCCn2cc(C(=O)C(=O)N3CCCC3)c3cc(Br)ccc32)c2ccc(Br)cc12 | 107% | 54% | 83.3% | 72.6% | 92.7% | 55.2% | 46.7% |  | 74% | 73.6%
28 | CCOCCNc1ccc(S(=O)(=O)c2ccc(N)cc2)cc1N | 111% | 86.6% | 110% | 90.8% | 111% | 106% |  | 83.2% | 96% | 107%
29 | Cc1ccc(NC(=O)c2cc(NCc3cc(O)ccc3O)ccc2O)cc1 | 82.8% | 98.7% | 86.1% | 58% | 102% | 100% | 107% |  | 26.4% | 69.7%
30 | CCN(CCC#N)c1ccccc1 | 106% | 101% | 90.8% | 89.1% | 117% | 112% |  | 130% | 93.6% | 101%
31 | O=C(CSc1nnc(Cc2ccccc2Nc2c(Cl)cccc2Cl)n1-c1ccccc1)N1N=C(c2ccc3ccccc3c2)CC1c1ccc(Cl)cc1 (stereo not given) | 103% | 93.5% | 96.6% | 80% | 95.5% | 109% |  | 102% | 113% | 98.4%
32 | CCSCC1CC(O)(c2ccccc2)C(c2ccccc2)C(c2ccc(F)cc2)O1 (stereo not given) | -0.854% (active) | 0.894% (active) | -22.9% (active) | -0.34% (active) | -15.4% (active) | -14.3% (active) | -13.5% (active) |  | 2.04% (active) | -48.2% (active)
33 | O=C(CSc1nc2c(n1Nc1ccccc1)-c1ccccc1SC2)Nc1nccs1 | 102% | 89.3% | 95.3% | 63.1% | 120% | 95.2% |  | 77% | 84.5% | 82.5%
34 | CC(=O)CC(c1ccc([N+](=O)[O-])cc1)c1c(O)c2ccccc2oc1=O (stereo not given) | 97% | 108% | 92.2% | 76.7% | 105% | 98.1% | 94.1% | 70.3% |  | 100%
35 | O=C1Nc2ccc(Cl)cc2/C1=C\c1c(-c2ccc(F)cc2)nc2ccccn12 | 66.2% | 33.8% | 6.4% (active) | 6.63% (active) | 82.8% | 31.4% |  | -18% (active) | 5.38% (active) | -4.17% (active)
36 | CCN(CC)CC(=O)Nc1c(C)ccc(N)c1C | 99.4% | 96.5% | 99.4% | 86.2% | 100% | 112% | 102% |  | 112% | 115%
37 | O=C1/C(=C/c2cc(F)cc(F)c2)Cc2cc(F)cc(F)c21 | 93.7% | 88% | 106% | 70.9% | 102% | 92.7% |  | 90.2% | 110% | 87.3%
38 | O=C(O)c1cc2cc(OCc3ccccc3)ccc2[nH]1 | 39.9% | 87.3% | 97.1% | 74.4% | 114% | 98.7% |  | 98% | 98.4% | 99.5%
39 | O/N=C1\c2ccccc2-c2ccc(Br)cc21 | 115% | 88.6% | 101% | 81.6% | 108% | 94.2% | 91.6% |  | 71.8% | 89.2%
40 | O=C(Nc1cccc(C2=NCCN2)c1)c1ccc(N=Nc2ccc(C(=O)Nc3cccc(C4=NCCN4)c3)cc2)cc1 | 56.6% | 62.6% | 49.9% | 72.8% | 40.2% | 52.4% | 90.7% | 66.3% |  | 80.9%
41 | CN(C)c1ccc(/C=C\c2cccc[n+]2C)cc1 | 75.6% | 23% | 52.2% | 59.5% | 67.2% | 77.3% |  | 13.4% | 49.6% | 74.4%
